# NPR1 antag = antagonists of human natriuretic peptide receptor Npr1; P16066; HEK293 hNpr1 GloSensor cGMP, ANP-stimulated luminescence; Potency, µM (series often up to 46.3 µM), actives largely listed as inhibitors; actives 1.6% (n = 76,000); AID 1347048; calls by dose curve; further: nearly all actives have a fitted effect of over 60% in size
# Target sequence (P16066 whole entry, looked up): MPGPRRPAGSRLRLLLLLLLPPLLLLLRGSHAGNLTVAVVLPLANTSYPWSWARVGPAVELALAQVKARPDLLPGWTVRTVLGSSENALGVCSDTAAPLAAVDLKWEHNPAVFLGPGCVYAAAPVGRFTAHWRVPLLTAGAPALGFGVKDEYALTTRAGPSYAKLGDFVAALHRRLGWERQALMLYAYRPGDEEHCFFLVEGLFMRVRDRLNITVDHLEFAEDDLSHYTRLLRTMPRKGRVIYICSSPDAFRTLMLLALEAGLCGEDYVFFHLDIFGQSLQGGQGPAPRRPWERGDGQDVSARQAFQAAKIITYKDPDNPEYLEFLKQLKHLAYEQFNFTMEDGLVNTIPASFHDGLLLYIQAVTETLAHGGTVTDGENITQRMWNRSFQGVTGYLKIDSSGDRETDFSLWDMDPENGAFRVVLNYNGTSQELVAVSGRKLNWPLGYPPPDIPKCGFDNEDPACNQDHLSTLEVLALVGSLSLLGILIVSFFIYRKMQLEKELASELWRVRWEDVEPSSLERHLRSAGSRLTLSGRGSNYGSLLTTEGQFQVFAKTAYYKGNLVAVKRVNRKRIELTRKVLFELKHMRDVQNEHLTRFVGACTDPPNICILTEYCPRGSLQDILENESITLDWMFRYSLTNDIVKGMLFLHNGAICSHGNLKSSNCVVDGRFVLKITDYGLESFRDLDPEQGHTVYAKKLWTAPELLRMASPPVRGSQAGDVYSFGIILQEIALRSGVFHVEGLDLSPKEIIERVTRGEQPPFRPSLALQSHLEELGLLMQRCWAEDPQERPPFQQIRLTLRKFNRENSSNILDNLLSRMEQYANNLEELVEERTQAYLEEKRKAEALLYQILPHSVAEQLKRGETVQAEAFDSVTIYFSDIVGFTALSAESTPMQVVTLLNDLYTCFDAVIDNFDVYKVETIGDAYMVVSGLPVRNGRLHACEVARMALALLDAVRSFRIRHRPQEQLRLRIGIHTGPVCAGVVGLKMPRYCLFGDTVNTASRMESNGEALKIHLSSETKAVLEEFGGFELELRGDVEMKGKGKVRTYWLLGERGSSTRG
#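 Compound pre-incubated 30 min at room temperature on GloSensor-loaded HEK293 cells stably carrying hNpr1 and the pGS-40F cGMP biosensor. Stimulation uses hNppA at 0.1 nM final; luminescence is taken at baseline and 20 min post-agonist.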
# 3T3 cytotox = cytotoxic compounds in NIH 3T3 cells | NIH 3T3 viability, CellTiter-Glo ATP luminescence, 48-72 h | Potency, µM (top dose mostly 96.7 µM), actives largely listed as inhibitors | actives 4.3% (n = 94,000) | AID 1345082; further: nearly all actives have a fitted effect of over 55% in size
#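 Cytotoxicity was measured by CellTiter-Glo ATP luminescence after 48 or 72 h compound exposure at 37 °C. Mouse NIH 3T3 fibroblasts were seeded at 400 cells/well and dosed by 23 nL pin transfer.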
# Luciferase inh = Photinus pyralis luciferase inhibition. P08659. purified P. pyralis luciferase, luminescence, biochemical. Potency, µM (highest dose often 115 µM), hits mostly inhibitors. actives 2.5% (n = 76,000). AID 1347043; further: nearly all actives have a fitted effect of over 65% in size
#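 FLuc 10nM, D-luciferin 10uM, ATP 10uM, Mg acetate 10mM, Tris acetate pH 7.5, Tween/BSA; cpd qHTS; enzyme added last; CCD luminescence.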
# HEK293 tox = cytotoxic compounds in HEK 293 cells. Potency, µM (series often up to 115 µM), most hits filed as inhibitors. AID 1345083. HEK 293 viability, ATP luminescence (CellTiter-Glo), 48-72 h. actives 6.6% (n = 94,000); further: nearly all actives have a fitted effect of over 60% in size
#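 HEK 293 cells at 250 cells/well were exposed to compounds by pintool transfer for 48 or 72 hr at 37 degree Celsius, 5% CO2. Viability was read as ATP-coupled luminescence with CellTiter-Glo after 10 min at room temperature.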
# Hits are given with their value; - = inactive; ? = inconclusive; . = not tested or not shown; ! = not active in a repeat. A selection: hits, their analogues and other compounds. The true share with any hit is near 11%. Unless noted, the call rests on the fitted dose curve; in most records, active means well fitted curve in the direction sought with a large enough effect; inconclusive means small, poorly fitted or top-dose-only effect, or another doubt; inactive means no such curve, though single readings can be large; an effect the other way counts as inactive or inconclusive.
SMILES,NPR1 antag,3T3 cytotox,Luciferase inh,HEK293 tox
COc1ccc(CCC(=O)N2CCC3(CCC3OC)CC2)cc1 (stereo not given),.,-,.,-
CCN1CCN(C(=O)c2ccc3oc(-c4cccnc4)nc3c2)CC1,.,-,.,-
Cc1ccc(CN2CC(Oc3ccccc3C(=O)NC3CC3)C2)cc1,-,?,-,?
CCOC(=O)C1CCCN(C(=O)c2ccc3nc(-c4ccncc4)oc3c2)C1 (stereo not given),.,?,.,44.7µM
CCn1nccc1C(=O)N1CCC2(CC1)NC(=O)N(c1cccc(F)c1)N2,-,-,-,?
COc1cc2ncnc(N3CC4CCC(C3)N4CC(F)(F)F)c2cc1OC,.,?,.,-
COCCNc1ccc2nnc(-c3ccccn3)n2n1,-,?,-,-
COc1ccc(CN2CCOC[C@H]2c2ncc(-c3ccc(OC)cc3)[nH]2)cc1,-,?,-,89µM
COCCN1CCCCCC(O)c2cc(C(=O)N(C)Cc3ccc(N4CCCCC4)cc3)ccc21 (stereo not given),-,40µM,-,?
CC(C)Cc1cc(C[C@@H]2C[C@H](NC(=O)c3ccco3)C2(C)C)no1,-,?,-,71µM
Cc1cccc(N2CCN(C(=O)CCc3conc3-c3ccccc3)CC2)c1C,-,?,-,44.7µM
Cc1ccc(CN2CCc3nc(C(=O)NCc4ccccc4)oc3CC2)o1,-,?,-,-
Cc1nc(CN2C[C@H](C(=O)Nc3ccccc3)C[C@@H]2c2ccc(F)cc2)cs1,-,?,-,71µM
COc1ccc(NC(=O)N2CCC(Oc3ccc(-c4noc(C5CC5)n4)cc3)C2)cc1 (stereo not given),?,-,?,?
CN1CCCC2(CCN(C(=O)CCCOc3ccccc3)C2)C1=O (stereo not given),-,-,28.2µM,-
Cc1nn(-c2ccccc2)c2c1C(C(C)C)N(C1CCN(C(=O)c3ccncc3)C1)C2=O (stereo not given),.,-,.,?
CC1(C(=O)N2CCN(c3ccccn3)CC2)CCc2cnc(Nc3ccccc3)nc21 (stereo not given),-,?,-,112µM
O=C(c1ccncc1)N1CC2CCC(C1)N2Cc1ccc(-c2cccnc2)cc1,?,?,-,?
O=S(=O)(c1ccc(F)cc1)N1CCC(Oc2ccc(-c3noc(C4CC4)n3)cc2)C1 (stereo not given),?,?,-,28.2µM
O=C(COc1ccccc1)N1CCCCCC1c1nnc(-c2ccccc2)o1 (stereo not given),.,-,.,-
CC(C)CN(CC1CN(C(=O)c2cccc(Cl)c2)CCO1)C(=O)c1cccc2ccccc12 (stereo not given),-,?,-,35.5µM
Cn1cc(CN2C[C@@H](F)[C@@H](OCc3nc4ncccc4[nH]3)C2)c2ccccc21,-,?,-,89µM
CCCN(C)c1nccnc1OC1CCN(C(=O)C(CC)CC)C1 (stereo not given),-,?,32µM,?
COc1cccc(CN2CCNc3cnc(OCc4cccnc4)cc3C2)c1,-,?,-,?
COCCCNC(=O)c1ccc2nnc(-c3cc[nH]c3)n2c1,.,-,.,-
SMILES,NPR1 antag,3T3 cytotox,Luciferase inh,HEK293 tox
CCOC(=O)C1CCCN(C(=O)c2ccc3oc(-c4ccc(OC)nc4)nc3c2)C1 (stereo not given),.,-,.,?
C[C@@]12CO[C@H](c3ccccc3)C[C@@H]1C[C@@H](N1CCN(CC3CC3)CC1)C2,.,-,.,?
Cc1ccccc1CC(=O)Nc1ccc2ncnc(N3CCCCC3)c2c1,-,?,-,40µM
Cc1nn(-c2ccccc2)c2c1C(C)N(CC1CN(Cc3ccc(C(F)(F)F)cc3)C1)C2=O (stereo not given),.,39.8µM,.,31.6µM
O=C(c1nnn2c1COC(c1ccc(Cl)cc1)C2)N1CCSCC1 (stereo not given),-,-,?,-
CC(C)c1ccc(C(=O)NCc2ccnc3[nH]ccc23)cc1,-,?,25µM,?
COc1ccc(CNC2CN(C(=O)OC(C)(C)C)C2)cc1,.,-,.,-
O=C1[C@@H]2C[C@@H](CN2Cc2ccc(Cl)cc2)Oc2ccccc2N1CC1CC1,-,89.1µM,-,89.1µM
CC(C)(C)c1nnc2ccc(C(=O)NCCc3ccccc3F)cn12,.,-,.,-
COc1cccc(NC(=O)Cn2c(=O)c(-c3noc(C)n3)c3n(c2=O)CCCC3)c1,-,-,-,-
O=C(Cc1cccs1)Nc1ccc2c(N3CCCCC3)ncnc2c1,?,?,-,?
COc1ccc(-c2cc(N3CCC(NC(=O)c4cccc(C)c4)C3)n[nH]2)cc1 (stereo not given),-,-,-,?
C=CCOc1cccc(-c2nc(C(=O)N(C)Cc3ccco3)cs2)c1,-,?,?,?
OCC1(Cc2ccc(F)cc2F)CCCN(c2cnc3ccccc3n2)C1 (stereo not given),?,?,-,39.8µM
O=C(Nc1cc(-c2ccncc2)nn1-c1ccccc1)c1cccc(Br)c1,.,32µM,.,?
Cc1ccc(S(=O)(=O)N2c3ccccc3CC2c2nnc(C3CCOCC3)o2)cc1F (stereo not given),-,?,-,25µM
COc1ccc(C(=O)NCCNC(=O)c2cccc(-c3cc(F)ccc3OC)c2)cc1,.,?,.,40µM
COc1ccc(F)cc1-c1cccc(C(=O)NCCNC(=O)Nc2ccccc2)c1,.,35µM,.,50µM
Cc1noc2c(NC3CCC(O)CC3)cc(-c3ccc(Cl)cc3)nc12 (stereo not given),-,22.4µM,-,89.1µM
Cc1ccc(-c2ccccc2CN2CCC(C(=O)NCCc3ccccc3)CC2)cc1Cl,.,25.1µM,.,39.8µM!
O=C(NCCN1CCOCC1)c1nc2sccn2c1-c1cccnc1,.,-,.,-
O=C(NC[C@H]1COCc2nc3cc(F)ccc3n21)c1ccc2c(c1)OCO2,-,?,?,-
Cc1ccc(-c2cnc([C@@H]3COCCN3Cc3ccccc3F)[nH]2)cc1,-,?,-,?
O=C(Nc1ccccc1)N1CCC2(CC1)SCC(=O)N2c1ccccc1,-,-,-,-
COCCn1c(=O)c(C(=O)N2CCC(Cc3ccccc3)CC2)nc2cccnc21,.,-,.,-
SMILES,NPR1 antag,3T3 cytotox,Luciferase inh,HEK293 tox
Cc1nc2c(NC(=O)Nc3cccc(C(F)(F)F)c3)cccn2n1,-,?,?,35µM
CO[C@H]1C(=O)N(C(C)C)[C@H]1C1CCN(C(=O)Cc2ccccc2)CC1,.,-,.,-
O=C(c1nnc(CNc2ccccc2)n1-c1ccccc1)N1CCC[C@@H]1C(c1ccccc1)c1ccccc1,-,?,-,?
O=C(c1cc(Cl)ccc1F)N1CCC[C@H]1c1nc(-c2ccc(F)cc2)no1,-,?,-,79.4µM
Cc1ccc(Nc2ccnc(N3CCCC3C(=O)N3CCC(c4ccccc4)CC3)n2)cc1 (stereo not given),.,32µM,.,32µM
COc1cc(-c2cc3c(nc2-c2ccccc2)nc(C(=O)NC2CCN(C)CC2)n3C)ccn1,-,?,-,?
Cc1cccc(NC(=O)Cn2c(-c3cccc(Cl)c3)nc(C)c(CCO)c2=O)c1C,-,-,-,?
